Laboratory results: publication PMC7819943, “Rice protein-binding microarrays: a tool to detect cis-acting elements near promoter regions in rice”
Over roughly 68,000 sequences, “fluorescence intensity (a.u.)” has its median near 9,100; the highest 2% begin near 16,000. What follows is part of a selection rich in the highest values, with near analogues and random picks from the rest.

biological target: OsWRKY34 (Oryza sativa, UniProt Q0JBA9 1-250); assay: protein-binding microarray (RPBM); PBS, 2% BSA, 51.3 ng/ul salmon testes DNA, 50 uM zinc acetate, 200 nM TF, 25 C, 1 h; high values mean tight binding; conditions: protein: recombinant; tags: N-terminal polyhistidine and DsRed monomer fusion (pET32a); label: CyDye5-dUTP incorporated in the synthesized complementary strand; 3' TTTTT single-stranded linker to array surface; dsDNA, one strand shown
Sequence (Q0JBA9 entry or part of it): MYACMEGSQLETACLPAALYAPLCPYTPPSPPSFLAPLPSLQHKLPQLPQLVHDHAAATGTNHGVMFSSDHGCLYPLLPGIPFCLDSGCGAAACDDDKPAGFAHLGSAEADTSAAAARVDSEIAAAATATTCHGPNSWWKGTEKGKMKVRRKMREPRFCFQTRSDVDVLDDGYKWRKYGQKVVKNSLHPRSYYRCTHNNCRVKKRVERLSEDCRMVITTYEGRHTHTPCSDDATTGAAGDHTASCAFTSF
Summary of the method: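 Binding signal is reported as fluorescence intensity per feature (arbitrary units) from an Axon 4000B scanner. Incubation used 200 nM of each Ni–NTA-purified, N-terminally polyhistidine- and DsRed-fused transcription factor from E. coli BL21-CodonPlus on a double-stranded custom Agilent array for 1 h at 25 °C, with 50 µM zinc acetate in the buffer, followed by washing.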

Sequence	binding signal
ATGGGGTTGACTTTTTTTTAGGGATTGCTAGGTGCACCGTCGGAGTCACCTAGTGCAG	20100 fluorescence intensity (a.u.)
TGGTTTTTCATTTTGTGTGCGTGTGCACGTTTGTGTGGGGCGGAGTCACCTAGTGCAG	12700 fluorescence intensity (a.u.)
AGTGTCTGACACTACTTAAGAAACCATAGCAGTGCTAAAGCGGAGTCACCTAGTGCAG	31200 fluorescence intensity (a.u.)
CTACCGCATCCCCTCCCTCTCTCGGCGAGCCGAATCCATGCGGAGTCACCTAGTGCAG	8270 fluorescence intensity (a.u.)
TAAGATGTTTTGACTTTGGTCAAAGTCAAACTACTTTGAGCGGAGTCACCTAGTGCAG	13200 fluorescence intensity (a.u.)
CGTCTTTTCTCCTTGTCTTGCTAGCCATATCAACGGAAGGCGGAGTCACCTAGTGCAG	8080 fluorescence intensity (a.u.)
GCGCGGCGTTGTTGGGTGTGTTCGTGAATCGGGCGGGATGCGGAGTCACCTAGTGCAG	10500 fluorescence intensity (a.u.)
CAATTATCCTCTGTGCTGTTTGACATTTTCTTGGTTAGTGCGGAGTCACCTAGTGCAG	12000 fluorescence intensity (a.u.)
TTCGTGCACGCGGTCCATGCACCAGCCACCATTCCCTTCGCGGAGTCACCTAGTGCAG	8350 fluorescence intensity (a.u.)
AATTTTTTTTCAGCTGATCGCCACTTTATTCTTTTCATACCGGAGTCACCTAGTGCAG	10200 fluorescence intensity (a.u.)
TTGGTCTCTCCTCGTCGCTGGGGTTCTTTGTTCTTGTAGTCGGAGTCACCTAGTGCAG	10000 fluorescence intensity (a.u.)
GATTTAGCCAGTATAATTTGGCTTCTTACCTATCCATTTTCGGAGTCACCTAGTGCAG	9130 fluorescence intensity (a.u.)
TCTCGTTTCGTTCGTGTATCATGTTTTTTTTTGGGTCGCTCGGAGTCACCTAGTGCAG	8730 fluorescence intensity (a.u.)
ACTGTGAATGTGTGACTAAATGGGCCGAGCCCAACTACTACGGAGTCACCTAGTGCAG	9860 fluorescence intensity (a.u.)
TTCGTATTTGTTTCCGTATCCGGATTATTCATATTCGTTTCGGAGTCACCTAGTGCAG	8050 fluorescence intensity (a.u.)
AGTCAGTGGGTAAATTCTTTAAAAACTCCTATGTTTTTTCCGGAGTCACCTAGTGCAG	9550 fluorescence intensity (a.u.)
CTGGGGTTAGTTCTATGGATATTTGCTACTCCTGTTGATACGGAGTCACCTAGTGCAG	8220 fluorescence intensity (a.u.)
TTGCATTTGAAGACATGTAGTGTGTAGGGTGGGTTCTATTCGGAGTCACCTAGTGCAG	13500 fluorescence intensity (a.u.)
AACTATTTTTTTATGGGTTTGTTGTGTAGATCATGTAGCACGGAGTCACCTAGTGCAG	11100 fluorescence intensity (a.u.)
CAGGTAATGGATTGATTGCAGGGTTGGGATTTGACCAGGTCGGAGTCACCTAGTGCAG	11300 fluorescence intensity (a.u.)
TGTCTTAATTTCGTGGAAGGCCATAGCGGAGAGATCAAAACGGAGTCACCTAGTGCAG	17400 fluorescence intensity (a.u.)

Sequence	binding signal
CACGTCACCTGCATATGCCCTTCTTCCTCGCCGGCCACACCGGAGTCACCTAGTGCAG	11000 fluorescence intensity (a.u.)
GGTCGTCGTCTTTGCATTGTCTCCTTGTCCGGTACGTTGGCGGAGTCACCTAGTGCAG	9400 fluorescence intensity (a.u.)
GTCCTGCTGCTTCCGCCGCCGCCACCGTCCTGCTGCTTCCCGGAGTCACCTAGTGCAG	9500 fluorescence intensity (a.u.)
ATTTTGTGTTTTTGTGGTGGTAATATTGTTTTTGAGTTCTCGGAGTCACCTAGTGCAG	9700 fluorescence intensity (a.u.)
CCGCCGCTTCCTCGCCACCGCCGCTGCCGCCGCCACTTCCCGGAGTCACCTAGTGCAG	19400 fluorescence intensity (a.u.)
GCTCTCTTCTCGCCGCCTCGGCCTCGCCGCCGTGGCCGCCCGGAGTCACCTAGTGCAG	9500 fluorescence intensity (a.u.)
TGCAGGCTTCCACCGCCCGCCTGTCATTGTCGCCCACTGCCGGAGTCACCTAGTGCAG	8760 fluorescence intensity (a.u.)
TTACCAAACTGAAAATAAAAATGTGTGTTTTTTTTAATATCGGAGTCACCTAGTGCAG	9410 fluorescence intensity (a.u.)
TGGAGGGGAGTGGGATCGCGATCACGGGTGGGGCGTCGGACGGAGTCACCTAGTGCAG	13100 fluorescence intensity (a.u.)
CGTTGACTTTTTAGTACATGTTTGACCATTCGTCTTATTCCGGAGTCACCTAGTGCAG	36100 fluorescence intensity (a.u.)
CGTTCGCATCCACCACCAGTGCTCCGCCTGCCAGATCCATCGGAGTCACCTAGTGCAG	9140 fluorescence intensity (a.u.)
TCATCTGCTCCAAATTAAGCATTGCATCATCTACTCTGCCCGGAGTCACCTAGTGCAG	8390 fluorescence intensity (a.u.)
GGTCTGGTTTTATCGGTTTATATGTGTGTGTTTTTTTTGTCGGAGTCACCTAGTGCAG	33500 fluorescence intensity (a.u.)
TCAATTATTCAGGGTTTCTTCTGGTTCTTGTCTCGCCATGCGGAGTCACCTAGTGCAG	8630 fluorescence intensity (a.u.)
AGTCTGGCTTGCACATCTGCTGTTTACAACACATCAAATTCGGAGTCACCTAGTGCAG	9810 fluorescence intensity (a.u.)
GGCCCACCGTCGCACTCGCGCCTTCCGCTGCTCCGTTGCCCGGAGTCACCTAGTGCAG	8880 fluorescence intensity (a.u.)
ATTTGTTGTTTCATTTGTATTGTTTTGTGTTGGTTTATGTCGGAGTCACCTAGTGCAG	8940 fluorescence intensity (a.u.)
GCGGGTGTGGCATTGTGGGTAATCTCGGCCGTTCAAATATCGGAGTCACCTAGTGCAG	17300 fluorescence intensity (a.u.)
CGCCCAAGCTAGCTAGTGGCCATTATCCCATGGATATTTCCGGAGTCACCTAGTGCAG	8280 fluorescence intensity (a.u.)
GTTTCATAATCCTGTGTTCTTTTTGTTTACTATGGTTTTGCGGAGTCACCTAGTGCAG	11000 fluorescence intensity (a.u.)
AAGTTATAAGATGTTTTGACTTTGGTCAAAGTCAAACTGCCGGAGTCACCTAGTGCAG	14600 fluorescence intensity (a.u.)
